# Compound activity deposited in PubChem BioAssay by National Center for Advancing Translational Sciences (NCATS).
# This is a sample that favours compounds with a hit; in the whole collection about 5.9% have one here.
# RORgamma inh: qHTS for inhibitors of ROR gamma transcriptional activity. Nuclear receptor ROR-gamma (Mus musculus), P51450. Drosophila S2 Gal4-RORgamma UAS-luciferase reporter, 20 h. Potency, µM (top dose mostly 53.6 µM), inactives show at the highest dose activity change, negative = inhibition, hits mostly inhibitors. 310,000 tested, 5.4% active. AID 2551, 2010; further: potency means the concentration at half of the fitted maximal effect; nearly all actives have a fitted effect of over 60% in size
#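 A Gal4/UAS one-hybrid system in insect cells: metallothionein-promoter Gal4–ROR gamma fusion plus Photinus luciferase reporter. Copper sulfate 700 uM final, 20 hr ambient incubation, luminescent detection after 10 min with reagent.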
# TrxR1 inh: qHTS Assay for Inhibitors of Mammalian Selenoprotein Thioredoxin Reductase 1 (TrxR1): qHTS; Thioredoxin reductase 1, cytoplasmic (Rattus norvegicus), O89049; Potency, µM (top dose mostly 114 µM), for the others: top-dose activity change, negative = inhibition, usual class: inhibitors; recombinant rTrxR1, NADPH fluorescence consumption, selenite substrate; 390,000 tested, 1% active; further: potency means the concentration at half of the fitted maximal effect; nearly all actives have a fitted effect of over 65% in size
#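 Rat TrxR1 (90 nM in the dispensed reagent) was pre-reduced with 400 uM NADPH for 5 min at room temperature, then incubated with compound for 15 min. After 400 uM selenite was added, NADPH fluorescence (Ex 340/Em 450 nm) was followed for 8 min.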
# TrxR1 substrate: qHTS Assay for Substrates of Mammalian Selenoprotein Thioredoxin Reductase 1 (TrxR1): qHTS. Potency, µM (doses to about 114 µM), for the others: at the highest dose activity change, negative = substrate turnover. 390,000 tested, 0.01% active. AID 588456, 2011. purified TrxR1 substrate turnover, NADPH consumption readout; further: potency means the concentration at half of the fitted maximal effect; nearly all actives have a fitted effect of over 50% in size
#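 Rat TrxR1, dispensed at 90 nM, was prereduced with 400 uM NADPH (final) for 5 min at ~22 deg C, then incubated with compound 15 min before 400 uM selenite. A first-read NADPH fluorescence drop versus no-compound background flagged substrates.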
# FBPA coupling cs: qHTS Assay for Inhibitors of Fructose-1,6-bisphosphate Aldolase from Giardia Lamblia: Coupling assay counterscreen. coupling enzyme system counterscreen, AmpLite Red fluorescence. activity change, negative = inhibition, % at 58.2 µM, hits read low. 290,000 tested, 0.67% active. AID 2472, 2010; in the data active means activity change below about -30%
#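 Counterscreen lacking aldolase: glyceraldehyde-3-phosphate coupling-enzyme reagent preincubated 10 min at RT with compound (at 57.5 uM final), then substrate/coupling system with AmpLite Red added; fluorescence read at 525/598 nm after 20 min RT.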
# GALK inh: qHTS Assay for Inhibitors of Human Galactokinase (GALK); Purified GALK, Kinase-Glo residual ATP luminescence; 270,000 tested, 0.007% active; AID 1868, 2009; Potency, µM (series often up to 57.5 µM), for inactives: at the highest dose activity change, negative = inhibition, hits mostly inhibitors; further: potency means the concentration at half of the fitted maximal effect
# Target sequence (P51570 whole entry, looked up): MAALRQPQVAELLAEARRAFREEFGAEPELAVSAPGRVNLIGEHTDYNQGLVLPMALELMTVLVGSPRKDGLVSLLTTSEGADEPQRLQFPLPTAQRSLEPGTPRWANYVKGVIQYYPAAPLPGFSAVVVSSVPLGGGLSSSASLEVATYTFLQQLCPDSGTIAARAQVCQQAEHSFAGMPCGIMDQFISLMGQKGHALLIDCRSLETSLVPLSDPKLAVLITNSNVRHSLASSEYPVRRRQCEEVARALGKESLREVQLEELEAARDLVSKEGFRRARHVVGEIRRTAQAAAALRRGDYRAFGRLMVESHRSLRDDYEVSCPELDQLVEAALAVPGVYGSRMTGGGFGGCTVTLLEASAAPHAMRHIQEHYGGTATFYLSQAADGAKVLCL
#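 The enzyme phosphorylates galactose (100 uM) using ATP (35 uM); inhibition is detected as higher residual ATP, quantified by bioluminescence after 1 h reaction at room temperature, pH 8.0.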
# Gal4-VP16 FLuc: VP16 counterscreen qHTS for inhibitors of ROR gamma transcriptional activity | Drosophila S2 Gal4-VP16 UAS-luciferase, luminescence, 20 h | Potency, µM (titrated, usually from 53.6 µM), for inactives: at the highest dose activity, negative = inhibition, usual class: inhibitors | 310,000 tested, 3.5% active;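 further: Gal4-VP16 expression switched on by copper sulfate through the metallothionein promoter; potency means the concentration at half of the fitted maximal effect; nearly all actives have a fitted effect of over 50% in size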
# Active calls of the source: *; ? = inconclusive; / = no result shown; ! = a repeat was not active; [ ] = another dose, or the depositor's remark. Unless noted, the call rests on the fitted dose curve; in most records, active means well fitted curve in the direction sought with a large enough effect; inconclusive means small, poorly fitted or top-dose-only effect, or another doubt; inactive means no such curve, though single readings can be large; an effect the other way counts as inactive or inconclusive. On the % scale 0 is the no-effect control and ±100 the full control effect.
SMILES,RORgamma inh,TrxR1 inh,TrxR1 substrate,FBPA coupling cs,GALK inh,Gal4-VP16 FLuc
COc1ccc(-c2cn3c(C)c(C(=O)Nc4ccncc4)sc3n2)cc1,-20%,10%[57.1 µM],6%[57.1 µM],-18,1%,13µM*
COc1cccc(/C=C2\CCc3ccccc3C2=O)c1,11µM*,9%[57.1 µM],6%[57.1 µM],-2,15%,11µM*
C=CCNC(=S)NNC(=O)c1csc(C)c1CC,8.9µM*,9%,-1%,0,-2%,-17%
COc1ccc2c(c1)/C(=N/N1C(=O)c3ccccc3C1=O)C(=O)N2,20%,/,/,-6,-1%,-5%[10 µM]
CCOc1cccc(-c2c(C(=O)N/N=C/c3ccoc3)nnn2-c2nonc2N)c1,10µM*,16%,3%,/,-4%,?
Cc1[nH]c(=S)sc1Cc1ccc(Cl)c(Cl)c1,16µM*,/,/,-2,-1%,?
C=CCNC(=O)c1ccc(Cl)cc1Cl,7%,10%,1%,0,0%,9%
C1CCN(c2nc3nonc3nc2N2CCCC2)C1,24%,-15%,-6%,/,-2%,0%
O=S(=O)(NCc1ccccn1)C(F)(F)F,1.4µM*,14%,-1%,4,/,?
Cc1ccccc1CNCc1ccc2c(c1)OCO2,-24%,?,-12%,1,0%,2%
CCn1ccc2cc(OC)ccc2c1=S,20%,14%[57.1 µM],6%[57.1 µM],-83*,4%,-3%
COc1ccccc1-c1cc(C(F)(F)F)nc(S(=O)(=O)CCCC(=O)N2CCCCC2C)n1 (stereo not drawn),11µM*,-75%[57.1 µM],30%,1,-2%,16µM*
CN(C)N1C(N)=C(C#N)C(c2cccs2)C2=C1CCCC2=O (stereo not drawn),31%,34%[57.1 µM],5%[57.1 µM],-19,-1%,13%
Cn1c(CO)cnc1SCc1ccc(F)cc1,-9%,16%[57.1 µM],2%[57.1 µM],-5,1%,-14%
CC(C)c1c(C(=O)N/N=C/c2cccs2)nnn1-c1nonc1N,?,8%,0%,-2,-2%,-88%
Cc1ccc(C(=O)CSc2nc3cccnc3n2C)cc1,-14%,6%,-2%,-3,1%,15%
Cc1ccc(-c2nc3ccccc3c(=O)n2NC(=O)COc2ccccc2)cc1,?,-7%,-5%,1,3%,?
CC(C)n1c(-c2ccccc2F)n[nH]c1=S,3.2µM*,-9%,4%,1,2%,11µM*
O=C(NC(=S)NCc1ccco1)c1ccc(Br)cc1,14µM*,11%[57.1 µM],6%[57.1 µM],-2,0%,16µM*
Cc1ccc(/C=C/C(=O)Nc2nc3ccccc3[nH]2)cc1,5.6µM*,21%,17%,0,0%,?
CCC(C)NC(=O)CN(C)S(=O)(=O)c1ccc2c(c1)c(=O)n(C)c(=O)n2C (stereo not drawn),-2%,7%,4%,2,3%,1%
CC(C)Nc1nc(NC(C)C)nc(OCCOC(=O)Nc2ccccc2)n1,?,7%,0%,0,-1%,17%
O=C(NCC1CCCO1)C12CN(Cc3ccccc3)CC1C(c1cccc([N+](=O)[O-])c1)=NO2 (stereo not drawn),?,2%[57.1 µM],5%[57.1 µM],2,0%,-3%
CCOc1cc(N2CCOCC2)c(OCC)cc1NC(=O)c1ccc(OC)cc1,30%,22%[57.1 µM],4%[57.1 µM],-4,0%,-15%
Cc1ccc2c(c1)C(=C(C#N)C#N)CCN2,/,?,-9%,/,/,/
SMILES,RORgamma inh,TrxR1 inh,TrxR1 substrate,FBPA coupling cs,GALK inh,Gal4-VP16 FLuc
COc1cccc(-c2ccc(NC(=O)C3CCCN(Cc4cnc(C)n4C)C3)cc2)c1 (stereo not drawn),-30%,13%,5%,-3,-2%,-5%
O=C(CN1CCN(S(=O)(=O)c2ccccc2F)CC1)NCC1(N2CCOCC2)CCCCC1,/,7%,3%,/,/,/
CCCCC(=O)Nc1nc2ccc(C(=O)OC)cc2s1,8.9µM*,3%,-3%,0,-2%,?
CC1CCC(NC(=O)C2COc3ccccc3O2)CC1 (stereo not drawn),/,-22%,3%,/,/,/
CCOC(=O)C1CN(S(=O)(=O)c2ccc(C)cc2)c2ccccc2O1 (stereo not drawn),34%,3.2µM*,-5%,-3,3%,2%
CC(=O)c1c(C)nc(Nc2nc3ccccc3s2)nc1C,5%,27%,6%,-1,1%,22%
O=c1c2cc(N3CCOCC3)ccc2[nH]c(=S)n1CCCN1CCCCC1,23%,6%,7%,-38*,0%,-6%
Cc1noc(C)c1-c1ccc2ncnc(N(C)Cc3ccco3)c2c1,13µM*,/,/,4,/,?
Cc1nn(C)c(C(=O)Sc2ccccc2)c1[N+](=O)[O-],?,?,-20%,7,4%,?
CC(C)c1ccc(-n2cccc2/C=C2/C(=N)N3C=CSC3=NC2=O)cc1,7.1µM*,8%,-2%,1,0%,16µM*
O=C(c1cccc(S(=O)(=O)N2CCCCC2)c1)N(CCc1ccccc1)Cc1ccccc1,/,10%,-1%,/,/,/
Cn1ccnc1SCC(=O)Nc1cccc(Br)c1,/,5%,7%,/,/,/
C[C@H](CO)N1C[C@H](C)[C@@H](CN(C)C(=O)NC2CCCCC2)Oc2c(NC(=O)C3CCCCC3)cccc2C1=O,/,-7%,-7%,/,/,/
COc1cccc(NC(=O)c2cc3ccccc3oc2=O)c1,6.3µM*,18%,5%,2,6%,10µM*
Cc1nnc(N/N=C/c2ccc(Br)cc2)n1N,?,15%,-5%,0,3%,?
Cc1ccc(-c2cc(C(=O)Nc3ccccc3C)c3ccccc3n2)o1,?,?,28%[57.1 µM],1,0%,13µM*
O=C(NN=Cc1cc([N+](=O)[O-])ccc1O)c1cccc2ccccc12,/,8%[11.4 µM],11%[57.1 µM],/,/,/
Cc1ccc(-n2cc(CN(C)Cc3ncc[nH]3)c(-c3cccc(C)c3)n2)cc1,-2%,8%[57.1 µM],1%[57.1 µM],-19,1%,6.3µM*
S=C(Nc1ccccc1Oc1ccccc1)NC1CCCC1,3.2µM*,-2%,-1%,0,0%,7.1µM*
